TIM10 inh = inhibits growth of TIM10 yeast strain; S. cerevisiae TIM10 strain growth, BacTiter-Glo luminescence, 24 h; inhibition, % at 10 µM; 330,000 compounds, 1.4% hits; AID 463195;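 active means inhibition of 40% or more at the single tested concentration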;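 further: wild-type TIM10 isogenic control strain grown at permissive 25 °C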
NLRP3 yeast inh = inhibitors of NALP3 inflammasome in yeast | Yeast reconstituted NLRP3/ASC/caspase-1, beta-gal luminescence, 24 h | inhibition, % at 10 µM | 330,000 compounds, 0.39% hits | AID 2825;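 active means inhibition of 50% or more; inactive means inhibition below 50%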;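 further: plate controls were induced DMSO wells for no effect and uninduced yeast grown without galactose for full effect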
NALP1 inh = NALP1 inhibition; S. cerevisiae NALP1/ASC/caspase-1 growth, X-gal OD620, 72 h; inhibition, % at 10 µM; 280,000 compounds, 0.61% hits; in the data active means inhibition mostly above about 24%, no sharp cut-off; inactive means mostly below about 32%
tim23-1 inh = inhibits growth of tim23-1 mutant yeast; S. cerevisiae tim23-1 growth, BacTiter-Glo luminescence, 24 h; inhibition, % at 20 µM; 330,000 compounds, 1.3% hits;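 active means growth inhibition of the mutant yeast at or above 50%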;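 further: temperature-sensitive mutant grown at 25 °C; plate controls were DMSO-treated mutant yeast for no effect and medium wells lacking yeast for full effect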
tim10-1 inh = tim10-1 yeast growth inhibition | S. cerevisiae tim10-1 ts strain growth, BacTiter-Glo, 24 h | inhibition, % at 20 µM | 330,000 compounds, 2.2% hits;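 active means inhibition of at least 40%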;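 further: mutant grown at 25 °C; 0% = DMSO wells with yeast and 100% = wells holding no yeast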
tim10-1 confirm = tim10-1 yeast growth inhibition, confirmed; 7,400 compounds, 56% hits; S. cerevisiae tim10-1 ts strain growth, BacTiter-Glo, 24 h; AID 463213; inhibition, % at 20 µM; shares compounds with tim10-1 inh;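 active means inhibition of yeast growth at or above a set limit in either of two repeat tests at 20 µM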;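 further: tim10-1 mutant grown at permissive 25 °C to find synthetic lethal compounds; 0% = DMSO yeast wells and 100% = medium wells without yeast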
TIM10 conf = confirmation of TIM10 yeast growth inhibitors. shares compounds with TIM10 inh. S. cerevisiae tim10 strain growth, BacTiter-Glo luminescence, 24 h. inhibition, % at 10 µM. 4,600 compounds, 63% hits. AID 463215;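 active means inhibition of yeast growth at or above a set limit in either of two replicates at 10 µM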;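 further: this counterscreen used the strain with wild-type TIM10; 0% = yeast with DMSO and 100% = medium wells lacking yeast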
tim23-1 confirm = tim23-1 yeast growth inhibition, confirmed; shares compounds with tim23-1 inh; S. cerevisiae tim23-1 growth, BacTiter-Glo luminescence, 24 h; inhibition, % at 20 µM; 4,400 compounds, 83% hits; AID 463218;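 active means inhibition above about 39% in either of two replicate wells at 20 µM, limit read from the data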;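 further: temperature-sensitive tim23-1 mutant grown at 25 °C; 0% = DMSO wells with yeast and 100% = medium wells without yeast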
* marks the source's active call; other numbers are inactive results; nt = not tested or not shown. The list is not random: actives were taken first. Their share in the collection is about 4%.

SMILES | TIM10 inh | NLRP3 yeast inh | NALP1 inh | tim23-1 inh | tim10-1 inh | tim10-1 confirm | TIM10 conf | tim23-1 confirm
Cc1c(C(=O)OCC(=O)N(C)c2ccccc2)oc2ccccc12 | 36 | 25 | 6 | 56* | 49* | 44* | nt | 60*
O=C1CC(NS(=O)(=O)c2ccc3ccccc3c2)CN1c1ccccc1 (stereo not given) | 5 | 6 | nt | 12 | 5 | nt | nt | nt
O=C(Nc1ccc(N2CCN(C(=O)c3cccs3)CC2)cc1)c1ccc([N+](=O)[O-])o1 | 72* | 15 | -5 | 71* | 72* | 74* | 77* | 85*
Cc1ccc(S(=O)(=O)N2C[C@@H]3[C@H]4CC[C@H](C4)[C@@H]3[C@@H](C)[C@H]2c2ccn(Cc3ccccc3)c2)cc1 | 0 | nt | nt | 37 | 21 | nt | nt | nt
O=c1oc2c(-c3cccc(F)c3)cc(O)cc2s1 | -15 | 20 | 16 | 57* | 52* | 48* | nt | 56*
O=C1/C(=C\c2ccccn2)SC(=S)N1Nc1ncc(C(F)(F)F)cc1Cl | 59* | 12 | 3 | 64* | 64* | 57* | 47* | 33
CC1=CC(C)(C)N2C(=O)C3(SCC(=O)N3c3ccc(F)cc3)c3cc(C)cc1c32 (stereo not given) | 41* | 3 | -2 | 43 | 46* | 26 | 37* | nt
O=C(CC1Nc2ccccc2NC1=O)Nc1cc(Cl)cc(Cl)c1 (stereo not given) | 41* | 20 | 25 | 64* | 79* | -2 | -32 | 15
CCOC(=O)N1C(=O)[C@](CC)(c2ccccc2)N1C(=O)OCC | 15 | 3 | 29 | 17 | 2 | nt | nt | nt
O=C1c2ccccc2C(=O)c2c1oc(C(F)(F)F)c2C(=O)c1ccccc1 | 78* | 4 | -17 | 80* | 80* | 72* | 92* | 76*
Cc1ccc(-n2ncc3c2CCCC3NC(=O)CSc2ccccn2)cc1C (stereo not given) | 5 | 8 | 20 | 31 | 37 | nt | nt | nt
COCCN=C1Sc2nc3cc(C)c(C)cc3cc2CN1Cc1cccs1 | 19 | 15 | nt | 29 | 7 | nt | nt | nt
Cc1ccc(NC(=O)c2cc(S(=O)(=O)NCCc3ccccc3)ccc2F)cc1Cl | 33 | 21 | 20 | 40 | 32 | nt | nt | nt
Fc1ccc(-n2cc(-c3ccccc3)c3c(=S)nc[nH]c32)cc1 | 24 | -16 | -13 | 65* | 63* | 13 | nt | 33
CC1=NN(c2ccccc2)C(=O)/C1=C\c1cn(CCC#N)nc1-c1ccc(Cl)cc1 | 54* | 13 | 27 | 54* | 43* | 31 | 38* | 51*
C=CCNC(=O)N1CCc2[nH]c3ccc(F)cc3c2C1 | 4 | 13 | 9 | -3 | 10 | nt | nt | nt
CCc1ccc2c(c1)/C(=N/N(C)C(=S)NC)C(=O)N2 | 30 | 11 | 20 | 17 | 31 | nt | nt | nt
CCOC(=O)c1ccccc1NC(=O)CSc1nnnn1C1CCCCC1 | 36 | -1 | 5 | 53* | 43* | 19 | nt | 34
Cc1cc(C)c(S(=O)(=O)c2ccccc2C(C)C)c(=O)[nH]1 | nt | nt | 1 | nt | nt | nt | nt | nt
COCCNC(=O)/C(C#N)=C/C=C/c1ccccc1 | 3 | -6 | -14 | 20 | 23 | nt | nt | nt
COCCCNc1nc(-c2ccc(Cl)cc2)nc2ccccc12 | 27 | 26 | 36* | 59* | 46* | 34* | nt | 54*
Cc1ccc(-c2nnc(N(C)C(=O)c3cccnc3)s2)cn1 | 14 | 6 | -8 | -7 | -2 | nt | nt | nt
NNC(=O)c1n[nH]c2c1CC(C1CCCCC1)CC2 (stereo not given) | 16 | 6 | nt | 48 | 34 | nt | nt | nt
COc1ccccc1C(=O)O/N=C(\N)c1ccc(Cl)cc1 | 36 | 11 | 18 | 64* | 50* | 45* | nt | 54*
COc1ccc(-c2cc(C(F)(F)F)nc(SCC(=O)N3CCOCC3)n2)cc1OC | -7 | 11 | -16 | 15 | 9 | nt | nt | nt
SMILES | TIM10 inh | NLRP3 yeast inh | NALP1 inh | tim23-1 inh | tim10-1 inh | tim10-1 confirm | TIM10 conf | tim23-1 confirm
CCOc1ccc(/C=N/NC(=O)c2[nH]ncc2Br)c(O)c1 | 59* | 31 | 15 | 78* | 52* | 30* | 37* | 78*
N/C(Cc1ccc([N+](=O)[O-])cc1)=N\OC(=O)c1ccccc1Br | 88* | 20 | 68* | 62* | 52* | 56* | -8 | 88*
CCOc1ccc(N=C2SC(C(=O)Nc3ccccc3C#N)C(N)=C2C(=O)Nc2ccc(Cl)cc2)cc1 (stereo not given) | 0 | 17 | 1 | 16 | 11 | nt | nt | nt
CCN(CC)C(=S)SC1CCCCN(C(=O)c2ccccc2)C1=O (stereo not given) | 40 | -16 | -6 | 36 | 28 | nt | 22 | nt
O=C1/C(=C\c2ccncc2)CCc2ccccc21 | 60* | 21 | nt | 72* | 65* | 62* | 62* | 39
O=C(CC1CC2CCC1C2)OCC(=O)c1c[nH]c2ccccc12 (stereo not given) | 35 | 17 | 1 | 52* | 42* | 26 | nt | 68*
O=C1/C(=C/c2ccccn2)COc2ccccc21 | 64* | -1 | 17 | 76* | 54* | 68* | 75* | 72*
O=C(Nc1ccccc1C(=O)N/N=C/c1ccco1)c1ccc(F)cc1 | 31 | 14 | 3 | 60* | 42* | 52* | nt | 59*
CCCCCCCCCCOC(=O)Cn1c(COc2ccc(Cl)cc2)[n+](C)c2ccccc21 | 55* | 18 | 61* | 92* | 97* | 92* | 54* | 91*
CC1CCCC(NC(=O)NC(=O)CCl)C1C (stereo not given) | 37 | -23 | 28 | 47 | 32 | nt | nt | nt
CCC(=O)Nc1ccc2c(c1)nc1n2CCSC1 | -2 | 13 | 5 | 14 | 20 | nt | nt | nt
Cc1ccc(S(=O)(=O)Nc2ccc(Br)cc2/C=N/n2cnnc2)cc1 | 27 | 35 | -7 | 77* | 41* | 35* | nt | 72*
CCCC(=O)Nc1nnc(/C=C/c2ccc(OC)cc2)s1 | 11 | 20 | 4 | 11 | -3 | nt | nt | nt
O=C(Cc1ccc(Br)cc1)c1ccc(O)cc1O | 61* | 34 | -5 | 63* | 58* | 66* | 57* | 53*
O=C(Nc1ccc(F)cc1)C1CC2CCC1C2 (stereo not given) | -3 | 21 | -4 | 17 | 19 | nt | nt | nt
CN(CC(=O)Nc1ccc(Cl)c(C(F)(F)F)c1)C(=O)COC(=O)C1CC2CCCC(C1)C2=O (stereo not given) | 9 | 13 | nt | -1 | 13 | nt | nt | nt
COc1ccc(C(=O)Nc2ccccc2C(=O)Nc2ccncc2)cc1 | 15 | 15 | -4 | 30 | 21 | nt | nt | nt
O=C(c1ccc([N+](=O)[O-])o1)N1CCc2ccccc21 | 67* | 24 | -11 | 77* | 65* | 77* | 79* | 86*
